NPC1 prom act: NPC1 promoter activation. Potency, µM (highest dose often 9.22 µM), inactives show top-dose activation, actives largely listed as activators. hit rate 2.4% among 320,000. Huh7 NPC1 promoter luciferase reporter, 24 h; also: % of control where 0% means no effect; nearly all actives have a fitted effect of over 60% in size
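NPC1 promoter–luciferase Huh7 cells; 24 h compound; luminescence.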
FLuc modulator: firefly luciferase modulation, counter-screen for miR-21 project; Potency, µM (top dose mostly 57.5 µM), without a hit: top-dose activity change, negative = inhibition, actives largely listed as inhibitors; purified FLuc, Km substrates, luminescence inhibition; hit rate 6.9% among 360,000; AID 588342; P08659;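 also: plate controls were vehicle for no effect and reference inhibitor for full effect; nearly all actives have a fitted effect of over 55% in size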
Target sequence (P08659 whole entry, looked up): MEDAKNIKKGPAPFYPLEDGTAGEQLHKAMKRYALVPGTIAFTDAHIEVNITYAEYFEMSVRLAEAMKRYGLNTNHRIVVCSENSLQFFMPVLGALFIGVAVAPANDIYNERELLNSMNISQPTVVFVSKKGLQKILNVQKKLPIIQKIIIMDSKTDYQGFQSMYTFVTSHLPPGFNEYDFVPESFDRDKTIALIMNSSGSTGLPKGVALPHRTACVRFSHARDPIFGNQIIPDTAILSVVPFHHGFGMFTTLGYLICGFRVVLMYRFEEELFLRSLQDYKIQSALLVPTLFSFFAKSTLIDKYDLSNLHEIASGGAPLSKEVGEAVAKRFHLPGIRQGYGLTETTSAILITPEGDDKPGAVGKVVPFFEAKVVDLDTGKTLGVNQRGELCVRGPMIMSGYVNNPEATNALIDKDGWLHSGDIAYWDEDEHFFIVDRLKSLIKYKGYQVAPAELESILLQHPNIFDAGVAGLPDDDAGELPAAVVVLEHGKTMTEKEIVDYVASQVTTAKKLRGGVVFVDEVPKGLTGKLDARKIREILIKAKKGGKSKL
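Biochemical qHTS of compounds, final roughly 60 µM downward over six points, against 10 nM purified firefly luciferase using Km concentrations of substrates (10 uM D-luciferin, 10 uM ATP) in Tris acetate pH 7.5 buffer; luminescence output.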
Rab9 promoter act: activates the Rab9 promoter. Huh7 Rab9 promoter-luciferase reporter, luminescence, 24 h. Potency, µM (series often up to 9.22 µM), inactives show at the highest dose activation, negative = inhibition, most hits filed as activators. hit rate 2.8% among 320,000. AID 485297; also: % of control where 0% means no effect; nearly all actives have a fitted effect of over 60% in size
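Steps: seed 1500 Huh7 Rab9-luc cells per well, rest 2 h at 37 °C; add compound in DMSO; incubate 24 h; add luciferase reagent, 10 min ambient; read luminescence.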
SMN2 splice up: SMN2 splice variant enhancement. HEK293 SMN2-luciferase splicing reporter, luminescence, 30-36 h. Potency, µM (series often up to 46.1 µM), inactives show at the highest dose activity change, positive = activation, hits mostly activators. hit rate 2.8% among 210,000. AID 1458; also: % of control where 0% means no effect; nearly all actives have a fitted effect of over 55% in size
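HEK293 cells carry an SMN2 minigene-luciferase reporter in which exon 7 inclusion puts luciferase in frame. Cells were seeded at 2000 cells/well, attached for 10-12 hours, then exposed to compounds for 30-36 hours at 37C before ONE-Glo luminescence.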
ELG1 genotoxic: induces genotoxicity in HEK293T cells with luciferase-tagged ELG1; HEK293T ELG1-luciferase reporter, luminescence, 16 h; hit rate 1.3% among 330,000; AID 504466; Potency, µM (top dose mostly 46 µM), without a hit: top-dose activity change, positive = activation, most hits filed as activators; also: % of control where 0% means no effect; nearly all actives have a fitted effect of over 60% in size
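Step 1: seed 2,000 HEK293T ELG1-luciferase cells per well. Step 2: add compound or DMSO, incubate 16 hr at 37 °C. Step 3: ONE-Glo, 30 min at room temperature, read luminescence.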
Starred values were filed as active, the others as inactive; ? = inconclusive; · = no result shown; [ ] = another dose, or the depositor's remark. This is a sample that favours compounds with a hit; in the whole collection about 7.4% have one here. Calls follow the shape of the dose curve; as a rule, active = well fitted curve in the direction sought with a large enough effect; inconclusive = small, poorly fitted or top-dose-only effect, or another doubt; inactive = no such curve, though single readings can be large; an effect the other way counts as inactive or inconclusive. Potency is read from the fitted curve at half-maximal effect.

SMILES	NPC1 prom act	FLuc modulator	Rab9 promoter act	SMN2 splice up	ELG1 genotoxic
Cc1nnc(NC(=O)C2=COCCO2)s1	11%	-2%	17%	·	?
O=C(COc1cccc(NC(=O)c2cccs2)c1)c1ccc(F)cc1	1%	24µM*	11%	-32%	-5%
O=C(Nc1ccc(CSc2ccccc2)cc1)c1ccco1	2.8µM*	2.7µM*	4µM*	·	7.3µM*
O=C(NC1CCN(S(=O)(=O)c2ccc(F)cc2)CC1)c1cccc(F)c1	0%	1%	0%	·	4%
N/C(=N\OC(=O)c1ccc2ccccc2c1)c1cccc([N+](=O)[O-])c1	26%	1.9µM*	12%	14%[1.84 µM]	?
CC(OC(=O)c1ccc(Cl)nc1)C(=O)Nc1ccc2c(c1)OCO2 (stereo unspecified)	-33%	?	5%	·	-1%
N#Cc1c(/N=C/c2ccc(Br)s2)sc2c1CCC2	?	1.9µM*	?	7.9µM*	?
CCC(C)N(C(=O)CN1C(=O)NC2(CCc3ccccc32)C1=O)C1CCS(=O)(=O)C1 (stereo unspecified)	-2%	5%	1%	·	0%
CCOC(=O)c1cc(/C(C)=N/OC(=O)c2ccc(C(C)(C)C)cc2)on1	0%	2%	0%	·	1%
O=C(NCCCCNC(=O)c1ccccc1Cl)c1ccccc1Cl	-3%	7%	5%	·	0%
CCCCOc1ccc(-c2ncc(Cl)cn2)cc1	2.5µM*	2.7µM*	1.8µM*	13µM*	13µM*
CN(C(=O)c1ccno1)c1nnc(-c2ccccn2)s1	12%	15µM*	5%	-1%	14%
CCN1C(=O)/C(=C\C=C2/C=CC=CN2CC)SC1=S	1.6µM*	3.8µM*	1.4µM*	5.6µM*	21µM*
Cc1ccc(C(=O)Nc2sc3c(c2C#N)CCCCC3)cc1C	2.2µM*	?	3.2µM*	?	?
Cc1ccc(NC(=O)C(=O)NNC(=O)c2cccs2)cc1	6%	?	18%	2%	-2%
Cc1ccc(Nc2ncccc2C(N)=O)cc1	3.5µM*	?	2.8µM*	11µM*	?
CCN(CC)Cc1c(O)ccc2c1O/C(=C\C=C\c1ccccc1)C2=O	-4%	12µM*	-4%	·	-1%
COc1ccc(C(=O)C2CCCN(C(=O)CCc3scnc3C)C2)c(C)c1 (stereo unspecified)	?	19µM*	?	·	?
CCn1nc(C(=O)OCC(=O)c2cc(C)n(Cc3cccs3)c2C)c2ccccc2c1=O	-1%	3µM*	-3%	?	18µM*
COc1ccc(Nc2nnc(SCC(=O)c3cc(C)n(CC4CCCO4)c3C)s2)cc1 (stereo unspecified)	9%	3.8µM*	9%	-27%	2%
COc1ccc(NC(=O)CN(C)C(=O)CN2C(=O)C3CCCCC3C2=O)cc1 (stereo unspecified)	-2%	-1%	-4%	·	-1%
Cc1cc(Cl)ccc1OCC(=O)Nc1ccncc1	-6%	15µM*	-13%	·	?
Cc1nnc2c3ccccc3nc(N3CCN(c4cccc(Cl)c4)CC3)n12	·	-11%	·	·	·
Cc1ccc(NC(=O)c2ccc(NS(=O)(=O)c3cccc4cccnc34)cc2)cc1	-4%	17µM*	-3%[1.84 µM]	·	-2%
O=[N+]([O-])c1ccc([N+](=O)[O-])c(Nc2ccc(N3CCOCC3)cc2)c1	-3%	0%	-6%	1%	-1%
SMILES	NPC1 prom act	FLuc modulator	Rab9 promoter act	SMN2 splice up	ELG1 genotoxic
CCN(Cc1cccs1)C(=O)CN1CCN(S(=O)(=O)c2ccc3c(c2)OCCCO3)CC1	-1%	-1%	1%	·	-4%
O=C(CN1C(=O)S/C(=C\c2ccccc2)C1=O)NNC(=O)c1ccccc1O	3%	-1%	8%	-3%	2%
OCCC1CN(Cc2cc3c(cc2Cl)OCO3)CCN1C1CCCCC1 (stereo unspecified)	1%	-1%	1%	·	-1%
Nc1cccn2c(-c3ccc(Cl)cc3)cnc12	?	2.7µM*	3.5µM*	11µM*	?
Cn1cnnc1SCC(=O)Nc1ccc2nc(SCc3cccc4ccccc34)sc2c1	1%	-4%	0%	-21%	-9%
COc1ccc(C(=O)NCC(=O)N/N=C/C(C)=C/c2ccccc2)cc1OC	-7%	17µM*	0%	-1%	-1%
COc1ccc(-c2ccc(SC)nn2)cc1	0.5µM*	1.5µM*	0.1µM*	1.8µM*	-8%
Cc1cccc(NC(=O)c2ccc(S(=O)(=O)N3CC(C)OC(C)C3)cc2)n1 (stereo unspecified)	-3%	1%	-16%	·	?

Screening data (PubChem)
